# About 79,000 compounds went through this panel and 15% of them were active in at least one assay; those are over-represented in the sample as a whole. Unmarked numbers belong to inactive results. Cut-off read from the data, not from the text of the source: active = growth inhibition above about 70%; inactive = the rest.
# Test: NCI Yeast Anticancer Drug Screen. Data for the rad50 strain (AID 155);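 note: 0% = growth of vehicle-only cultures of the same strain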
# Settings: S. cerevisiae rad50 strain growth inhibition; at 50.0 µM; hits give high values
# Procedure, shortened: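 Inhibition values express reduced yeast growth in compound-treated cultures relative to vehicle-treated controls.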
row,SMILES,growth inhibition [%]
1,O=C(O)c1ccc(C(=O)c2ccc(C(=O)c3ccc(C(=O)O)cc3)cc2)cc1,-9.1
2,NC1=NC=NCN1c1ccc(N)cc1,1.65
3,CC1(C)CC2=C(Sc3ccccc3N2)C(=O)C1C(=O)C(=O)Nc1cccc([N+](=O)[O-])c1 (configuration not stated),-22.1
4,COC(=O)c1ccccc1CC1Cc2cc3c(cc2C1)CCC3,20.5
5,Nc1ccn(C2OC(CCl)C(O)C2O)c(=O)n1 (configuration not stated),17.2
6,Cn1c2nc(-[n+]3ccc(N4CCOCC4)cc3)nc-2c([O-])n(C)c1=O,-20.8
7,Nc1ncc2c(n1)SCC2,-10.3
8,CC1C(c2ccccc2)=C(c2ccccc2)C(c2ccccc2)=C(c2ccccc2)C1c1ccccc1 (configuration not stated),27.6
9,COC(=O)c1ccc(N(C)CC/C(CNc2nc(N)[nH]c(=O)c2[N+](=O)[O-])=N\NC(N)=O)cc1,9.35
10,O=C1c2ccccc2C(=O)N1/N=C/c1ccc([N+](=O)[O-])cc1,-4.4
11,O=C(NCC1CC1)c1ccccc1NC(=O)c1cc2ccccc2oc1=O,-7.9
12,CN(C)CCC(C(=O)C(C)(C)C)c1ccccn1 (configuration not stated),-7.2
13,C=CCO[Si](C=C)(OCC=C)OCC=C,31.8
14,Cc1ccc2c(c1)nc(-c1ccccn1)n2CCc1ccncc1,62.5
15,CN(C)CC1CCC/C(=C\c2ccccc2)C1=O (configuration not stated),37.1
16,N#CC1=C(N)C(c2ccccc2)(c2ccccc2)CC1,30.4
17,CCOC(=O)/C=C\C(=O)O.[Mn],-16.2
18,CC(=O)OCC(OC(C)=O)C1OC(OCc2ccccc2)C(OC(C)=O)C(OC(C)=O)C1OC(C)=O (configuration not stated),-10.1
19,NC(=O)C(=Cn1c(=S)[nH]c2ccccc21)C(N)=O,-51.9
20,Cc1ccc(S(=O)(=O)N(CC(O)c2ccccc2)CC(O)c2ccccc2)cc1 (configuration not stated),-3.95
21,CC(C)=C1CCC/C1=N\Nc1ccc([N+](=O)[O-])cc1[N+](=O)[O-],-5.9
22,O=C(CCC(=O)Nc1ccc(Cl)c(Cl)c1)CC(=O)c1ccc2ccccc2c1,22

# Test: NCI Yeast Anticancer Drug Screen. Data for the mec2-1 strain (AID 157)
# Settings: S. cerevisiae mec2-1 strain, at 50.0 µM, hits give high values
# Procedure, shortened: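 mec2-1 yeast strain, carrying an alteration in DNA damage repair or cell cycle control, was exposed to compounds; growth inhibition was measured relative to vehicle-treated controls.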
row,SMILES,growth inhibition [%]
1,Nc1nc(Cc2ccccc2)nc2[nH]ncc12,6.3
2,O=S(=O)(O)C(Nc1ccc(Cl)cc1)c1ccccc1 (configuration not stated),6.2
3,CC(=O)OC1C=CCC2C(=O)C3=C(C(=O)c4ccccc4C3=O)C(=O)C12 (configuration not stated),21.3
4,O=C(Cl)CN1C(=O)c2ccccc2C1=O,-24
5,Cc1cc(=O)[nH]c(NN)n1,-1.85
6,O=C1CCCC/C1=C\c1ccc([N+](=O)[O-])cc1,27.9
7,CCN(CC)c1cccc(C(=O)OCCNCC(C)C)c1,0.85
8,COC(=O)CCC(C)C1CCC2C3CCC4CC5CCC4(C)C3(O5)C(Br)C(Br)C12C (configuration not stated),-48.1
9,Fc1cccc(C2SCc3nc4cc5ccccc5cc4n32)c1 (configuration not stated),-1.25
10,O=c1[nH][nH]c(=O)c2c1ncn2Cc1ccccc1,-17
11,CC(=O)OCC1OC(n2nc(C#N)c(C#N)n2)C(OC(C)=O)C1OC(C)=O (configuration not stated),-3
12,c1ccc2c[n+]3cc4ccccc4cc3cc2c1,23.4
13,O=[N+]([O-])c1ccc(C=Nc2ccc3c(c2)Cc2ccccc2-3)cc1,-16.8
14,CCOC(=O)c1ncn2c1[nH]c(=O)c1ccccc12,-16.6
15,CCCc1ccc(N=Nc2ccc(C(=O)O)cc2)cc1,-3.4
16,COC(=O)NN=C1C(C)(C)C(=NNC(=O)OC)C1(C)C,-15.5
17,CCCCCCCCCC/C=C/c1c(C)[nH]c2ccccc2c1=O,8.7
18,CC1(O)CC2C=CC1CC2 (configuration not stated),7.15
19,O=C(O)c1ccc(C(=O)c2ccc(C(=O)c3ccc(C(=O)O)cc3)cc2)cc1,-18.4
20,NC1=NC=NCN1c1ccc(N)cc1,-2.65

row,SMILES,growth inhibition [%]
1,CC1(C)CC2=C(Sc3ccccc3N2)C(=O)C1C(=O)C(=O)Nc1cccc([N+](=O)[O-])c1 (configuration not stated),-22.8
2,COC(=O)c1ccccc1CC1Cc2cc3c(cc2C1)CCC3,7.1
3,Nc1ccn(C2OC(CCl)C(O)C2O)c(=O)n1 (configuration not stated),3.2
4,Cn1c2nc(-[n+]3ccc(N4CCOCC4)cc3)nc-2c([O-])n(C)c1=O,1.1
5,Nc1ncc2c(n1)SCC2,-5.8
6,CC1C(c2ccccc2)=C(c2ccccc2)C(c2ccccc2)=C(c2ccccc2)C1c1ccccc1 (configuration not stated),-19.8
7,COC(=O)c1ccc(N(C)CC/C(CNc2nc(N)[nH]c(=O)c2[N+](=O)[O-])=N\NC(N)=O)cc1,10.6
8,O=C1c2ccccc2C(=O)N1/N=C/c1ccc([N+](=O)[O-])cc1,-17
9,O=C(NCC1CC1)c1ccccc1NC(=O)c1cc2ccccc2oc1=O,-8.25
10,CN(C)CCC(C(=O)C(C)(C)C)c1ccccn1 (configuration not stated),-9.2
11,C=CCO[Si](C=C)(OCC=C)OCC=C,-10.9
12,Cc1ccc2c(c1)nc(-c1ccccn1)n2CCc1ccncc1,34.1
13,CN(C)CC1CCC/C(=C\c2ccccc2)C1=O (configuration not stated),41.8
14,N#CC1=C(N)C(c2ccccc2)(c2ccccc2)CC1,29.6
15,CCOC(=O)/C=C\C(=O)O.[Mn],-21.4
16,CC(=O)OCC(OC(C)=O)C1OC(OCc2ccccc2)C(OC(C)=O)C(OC(C)=O)C1OC(C)=O (configuration not stated),-4.2
17,NC(=O)C(=Cn1c(=S)[nH]c2ccccc21)C(N)=O,-23.2
18,Cc1ccc(S(=O)(=O)N(CC(O)c2ccccc2)CC(O)c2ccccc2)cc1 (configuration not stated),-1.7
19,CC(C)=C1CCC/C1=N\Nc1ccc([N+](=O)[O-])cc1[N+](=O)[O-],-1.35
20,O=C(CCC(=O)Nc1ccc(Cl)c(Cl)c1)CC(=O)c1ccc2ccccc2c1,9.6
